Screens deposited in PubChem by several laboratories.
Most compounds without a hit are left out; they make up all but 1.5% or so of the library.
BCLXL inh – blocks human Bcl-xL binding to Bim BH3 peptide | GST-Bcl-xL / FITC-Bim BH3 peptide fluorescence polarization | AID 2129 | hit rate 0.7% among 320,000 | inhibition, % at 10.9 µM;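 active = inhibition above the mean of all tested compounds plus 3 SD, cutoff set per campaign, cut at about 30% in these data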;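 also: 0% = DMSO wells and 100% = unlabeled Bim-BH3 peptide competitor; inhibitors lower millipolarization by displacing the labeled peptide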
GLD-1 TGE inh – GLD-1-TGE RNA interaction inhibition (C. elegans). purified GLD-1 + fluorescein TGE RNA, fluorescence polarization. inhibition, % at 5.96 µM. hit rate 0.44% among 320,000. AID 2280;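 active = percent inhibition above a per-plate cutoff, the plate mean of test compounds plus 3 SD, cut at about 30% in these data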;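 also: 0% = DMSO wells with GLD-1 and probe and 100% = wells lacking GLD-1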
Target sequence (Q17339 whole entry, looked up): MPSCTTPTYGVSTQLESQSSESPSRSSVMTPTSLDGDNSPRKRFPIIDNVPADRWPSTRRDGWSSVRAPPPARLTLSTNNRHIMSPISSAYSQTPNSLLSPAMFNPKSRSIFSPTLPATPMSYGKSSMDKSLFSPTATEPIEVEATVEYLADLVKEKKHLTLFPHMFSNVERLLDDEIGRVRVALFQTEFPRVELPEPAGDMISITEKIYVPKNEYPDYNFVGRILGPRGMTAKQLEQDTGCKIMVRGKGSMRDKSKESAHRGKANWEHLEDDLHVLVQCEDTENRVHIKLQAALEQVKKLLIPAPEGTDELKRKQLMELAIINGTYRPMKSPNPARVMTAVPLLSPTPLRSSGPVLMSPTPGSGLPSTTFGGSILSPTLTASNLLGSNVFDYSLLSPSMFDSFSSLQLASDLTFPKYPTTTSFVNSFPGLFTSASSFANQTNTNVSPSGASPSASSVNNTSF
EBV gp42 inh – EBV gp42 inhibition; Q1HVG2; Fluorescence polarization binding assay, mP read-out; inhibition, % (tested at 21.74 µM); hit rate 0.42% among 220,000; in the data active = inhibition above about 50%
Target sequence (Q1HVG2 whole entry, looked up): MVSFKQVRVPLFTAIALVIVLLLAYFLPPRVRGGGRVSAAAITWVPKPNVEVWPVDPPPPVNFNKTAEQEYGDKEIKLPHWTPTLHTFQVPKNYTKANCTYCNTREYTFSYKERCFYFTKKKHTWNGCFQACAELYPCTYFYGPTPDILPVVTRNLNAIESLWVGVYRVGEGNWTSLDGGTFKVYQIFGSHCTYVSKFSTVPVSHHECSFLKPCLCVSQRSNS
MCL1 BIM primary – disrupts human MCL1 binding to BIM-BH3 peptide; Q07820; GST-MCL1 / FITC-Bim-BH3 fluorescence polarization; inhibition, % at 10.9 µM; hit rate 0.68% among 320,000;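 active = inhibition above the mean inhibition of all tested compounds plus 3 SD, set per campaign, cut at about 40% in these data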;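 also: 0% = DMSO wells and 100% = unlabeled Bim-BH3 peptide control; higher means more loss of mP so more displacement of Bim peptide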
eLon inh – inhibitors of E. coli Lon protease; P0A9M0; purified E. coli Lon protease, fluorescence polarization; inhibition, % at 7.94 µM; hit rate 0.42% among 360,000; AID 602123; in the data active = inhibition above about 13%, passing the limit was not always enough;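 also: 0% = enzyme with probe and DMSO and 100% = no enzyme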
MEX-5 binding – C. elegans MEX-5 TCR-2 RNA binding activity; MEX-5/FITC-TCR2 RNA binding, fluorescence polarization; hits give low values; hit rate 0.38% among 300,000; activity score (negative = inhibition of binding), % at 10 µM; Q9XUB2;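 active = inhibition past about -25% in most replicates, and total fluorescence under double the plate's negative control median, limit read from the data; inconclusive = replicates evenly split on the limit, or fluorescence at least double controls; inactive = too little inhibition in most replicates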;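 also: 0% = DMSO and -100% = 5 µM competing unlabeled TCR2 RNA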
Bcl-xL conf – Bcl-xL (human) inhibition, MCL1 counter-screen confirmation; shares compounds with MCL1 BIM primary; GST-Bcl-xL / FITC-Bim BH3 peptide FP binding; inhibition, % at 10.9 µM; hit rate 54% among 1,700; AID 2166;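 active = inhibition above a cutoff equal to the mean inhibition of all tested compounds plus 3 SD, cut at about 30% in these data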;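 also: 0% = DMSO wells and 100% = unlabeled Bim BH3 control peptide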
MCL1 inh confirm – MCL1-BIM-BH3 interaction inhibition, confirmation. shares compounds with MCL1 BIM primary. GST-MCL1 / FITC-Bim-BH3 fluorescence polarization. inhibition, % at 10.9 µM. hit rate 61% among 1,700. AID 2168;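 active = inhibition above the average of all tested compounds plus 3 SD, cut at about 40% in these data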;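 also: 0% = DMSO wells and 100% = unlabeled Bim-BH3 control peptide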
Starred values were filed as active, the others as inactive; ? = inconclusive; . = no result shown; + = active, no number.

SMILES | BCLXL inh | GLD-1 TGE inh | EBV gp42 inh | MCL1 BIM primary | eLon inh | MEX-5 binding | Bcl-xL conf | MCL1 inh confirm
Cc1ccccc1-c1nc(Cc2ccccc2)no1 | 6 | 7 | -4 | 44* | -2 | 0 | 3 | -4
CC(C)NC(=O)COC(=O)C1CSC2(c3ccc(Br)cc3)CCC(=O)N12 (stereo unspecified) | -6 | -4 | -8 | -5 | 1 | 3 | . | .
CC(C)N1C(=O)CCC1C(=O)NCc1ccc(F)cc1Cl (stereo unspecified) | -1 | 1 | . | -1 | 0 | 0 | . | .
COc1ccc(NC(=O)CN(C)C(=O)c2cccc(-n3cccc3)c2)cc1 | 9 | 1 | . | 48* | -5 | -1 | 4 | 27
COc1ccc(NC(=O)CCNS(=O)(=O)c2ccccc2F)cc1S(N)(=O)=O | -4 | -5 | . | -2 | 3 | -1 | . | .
Nc1nc(SCC(=O)O)[nH]c(=O)c1NC(=O)c1ccco1 | 41* | 28 | . | 55* | -7 | -3 | 3 | 3
Oc1ccc(O)c(/C(=N/Nc2ccccc2)c2ccccc2)c1 | 26 | 1 | . | 49* | . | -4 | 17 | 13
O=C1/C(=C\c2cc([N+](=O)[O-])ccc2O)SC(=S)N1Cc1ccc(Cl)cc1 | 76* | 47* | . | 66* | -236 | ? | 88* | 105*
CCCCC(=O)Nc1ccc(N2CCN(C(=O)c3ccco3)CC2)cc1 | 0 | 2 | . | 6 | 0 | 0 | . | .
Oc1ccc(N=C/C=C/c2ccc(Br)cc2)cc1-c1nc2ccccc2s1 | 46* | 20 | 1 | 48* | . | 3 | 27 | 19
CCOc1cc(C2C(C#N)=C(N)OC3=C2C(=O)CC(C)(C)C3)cc([N+](=O)[O-])c1O (stereo unspecified) | -6 | -1 | -9 | -9 | -2 | -1 | . | .
COc1ccc(Cc2nnc(NC(=O)c3cc(OC)c(OC)c(OC)c3)s2)cc1 | -4 | -2 | . | 5 | -7 | -3 | . | .
C/C(=N/NC(=O)c1cc2ccccc2cc1O)C1C(=O)c2ccccc2C1=O | 14 | 0 | -9 | 41* | -5 | 2 | 7 | 41*
Cc1ccc(N=Nc2[nH]c3ccccc3c2O)cc1 | 101* | 67* | 100* | 109* | -5 | -61* | 83* | 81*
COc1ccc(-c2oc3cc(O)c(OC)c(O)c3c(=O)c2OC)cc1 | 1 | 1 | -21 | 1 | -4 | -3 | . | .
CCCNc1c(NS(=O)(=O)c2ccc3c(c2)CCCC3)c(=O)oc2ccccc12 | 4 | 4 | . | 14 | -5 | -5 | . | .
O=c1[nH]c2c(c(=O)[nH]1)OCN(Cc1ccccc1)C2 | . | . | . | . | 1 | . | . | .
CC1CCN(c2ccc3c(c2)S(=O)(=O)c2cccc(C(=O)NCc4cccc(F)c4)c2C3=O)CC1 | 27 | 162* | . | 68* | -86 | . | -28 | -52
O=C(O)C1Cc2c([nH]c3ccccc23)C(c2ccc3c(c2)OCO3)N1 (stereo unspecified) | 52* | 14 | -10 | 59* | -1 | -6 | 12 | 9
COCC(=O)NCCc1ccc(S(N)(=O)=O)cc1 | -1 | -2 | 17 | -7 | -5 | -5 | . | .
CCOC(=O)C1=C(C)N=c2s/c(=C\c3ccc(C(=O)O)cc3)c(=O)n2C1c1ccc(OC)cc1OC (stereo unspecified) | -1 | 2 | . | 1 | -6 | -5 | . | .
C/C(=N/NC(=O)c1ccco1)c1ccc(NC(=O)c2ccc(F)cc2)cc1 | 0 | -2 | -17 | 8 | -5 | 1 | . | .
COc1cccc(C(=O)Nc2ccc3c(c2)C(=O)c2ccccc2C3=O)c1 | 17 | 1 | 30 | 77* | 0 | 1 | 8 | 34
Cc1ccc(/C=c2\sc3nc(-c4ccco4)nn3c2=O)o1 | 25 | -2 | 11 | 58* | -6 | -9 | 45* | 72*
Nc1ccccc1N1CCN(C(=O)c2ccccc2)CC1 | 6 | -2 | -11 | 108* | 3 | -1 | 12 | 11
SMILES | BCLXL inh | GLD-1 TGE inh | EBV gp42 inh | MCL1 BIM primary | eLon inh | MEX-5 binding | Bcl-xL conf | MCL1 inh confirm
O=C(NC1CCCCC1)C1c2ccccc2OCC(=O)N1Cc1ccccc1 (stereo unspecified) | . | . | . | . | -3 | . | . | .
CCCCc1ccc(N=N/C(C(=O)Nc2ccc(NC(C)=O)cc2OC)=C(/C)O)cc1 | 2 | -3 | . | -2 | 0 | -2 | . | .
COC(=O)C1=C(CSc2nc3c(cc2C#N)CN(C)CC3)OC(N)=C(C#N)C1c1ccc(F)cc1 (stereo unspecified) | 58* | 26 | 19 | 74* | -18 | -10 | 24 | 21
CC(NC(=O)c1ccc(F)cc1Cl)C1CC2CCC1C2 (stereo unspecified) | 3 | 0 | . | 10 | -3 | 4 | . | .
Cc1nnc(SCC(=O)Nc2ccc(N3CCN(S(C)(=O)=O)CC3)cc2)o1 | -7 | 1 | . | -12 | -2 | 0 | . | .
COc1cccc(-c2cc(CC3(O)CCN(CCCc4ccccc4)CC3)on2)c1 | -3 | -1 | . | 1 | -3 | 0 | . | .
O=c1[nH]n2c(=O)c3c([nH]c2c1N=Nc1cccc(Cl)c1)CCC3 | 28 | 17 | 52* | 42* | -19 | -4 | 18 | 40
O=C(CCc1ccccc1)Oc1ccccc1[N+](=O)[O-] | 7 | 3 | . | 73* | . | 0 | 3 | -1
COc1ccc(NC(=O)/C=C/c2cccc(F)c2)cn1 | 75* | 47* | 38 | 75* | 1 | -9 | 54* | 68*
COc1ccc(NC(=O)c2cccc(S(=O)(=O)N3CCc4ccccc43)c2)cn1 | 61* | 49* | 28 | 60* | 1 | -7 | 46* | 58*
O=c1c2c(ncn2C2CCCC2)n(Cc2ccccc2)c(=O)n1CCOc1ccc(Br)cc1 | -2 | -3 | -37 | 53* | -8 | 3 | 17 | 18
Nc1ccc(-c2c3ccc(=O)cc-3oc3cc(O)ccc23)c(C(=O)O)c1 | 86* | 16 | . | 78* | -255 | . | 77* | 76*
CCCc1cc(=O)oc2c3c(c(Cl)cc12)OCN(CCCO)C3 | 76* | 48* | . | 89* | . | -2 | 55* | 82*
Cc1ccc(-n2[nH]c(C)c(C=Nc3ccc4[nH]c(=O)[nH]c4c3)c2=O)cc1C | 60* | 15 | 23 | 117* | 0 | -7 | 103* | 130*
O=C(CN1CCN(S(=O)(=O)c2ccc(F)cc2)CC1)Nc1ccc(F)cc1F | 4 | 2 | . | 174* | -4 | 1 | 3 | 1
Cc1ccc(C(=O)O)cc1-c1ccc(/C=C2/NC(=O)N(c3ccccc3)C2=O)o1 | 21 | -1 | -4 | 52* | -13 | 0 | 36* | 63*
CCCCCCCCNC1=CC(=O)CC(C)(C)C1 | 5 | 3 | -2 | 9 | 9 | 1 | . | .
O=C(COc1cccc2ccccc12)N/N=C/c1ccccc1OCc1ccc(C(=O)O)cc1 | 8 | -4 | -5 | 49* | 3 | -2 | 6 | 39
